Source: PubChem (several laboratories)
FAS TE block: FAS thioesterase (human) inhibition. P49327. 360,000 tested, 0.67% active. recombinant FAS-TE, OMFH fluorogenic substrate, fluorescence endpoint. inhibition, % at 15 µM;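 active = compounds whose normalised, plate-corrected inhibition of enzyme fluorescence in the single-dose primary screen is 50% or more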;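 also: 0% = DMSO with enzyme and 100% = substrate without enzyme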
GRIN3A LBD mod: modulators (binders) of human NR3A ligand-binding domain; AID 1259313; Tm shift relative to glycine control, % at 25 µM; NR3A LBD differential scanning fluorimetry, Tm shift; 0% = protein alone, 100% = glycine-bound protein; 340,000 tested, 2.5% active;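 active = melting temperature shift of at least 10% of the positive control shift, at one fixed dose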
ADAM10 inh: ADAM10 inhibition, QFRET primary screen; recombinant ADAM10, EDANS/DABCYL FRET peptide cleavage, 3 h; inhibition, % at 7 µM; 370,000 tested, 0.62% active; AID 720582;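 active = inhibition above a per-campaign cutoff equal to the mean of compounds falling between control-based bounds plus 3 SD, cut at about 20% in these data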;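 also: 0% = DMSO wells while the 100% control is not disclosed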
proKLK7 act: proKLK7 (human) activation, primary screen. P49862. purified proKLK7, EDANS-DABCYL substrate fluorescence; 100% is mature enzyme control, 0% vehicle. activation, % at 7 µM. 370,000 tested, 0.9% active;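 active = activation above the mean of all tested compounds plus 3 SD, computed per campaign excluding outliers beyond control limits, cut at about 13% in these data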
ADAM17 inh: inhibitors of human ADAM17; recombinant ADAM17, EDANS/DABCYL FRET peptide cleavage; inhibition, % at 6.95 µM; 370,000 tested, 0.83% active; AID 720648;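 active = inhibition above the mean of compounds lying between control limits plus 3 SD, set per campaign, cut at about 8.5% in these data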;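 also: 0% = DMSO-only wells as the low control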
proKLK7 act conf: proKLK7 activation, confirmation; shares compounds with proKLK7 act; purified proKLK7, EDANS-DABCYL substrate fluorescence; scaled: vehicle 0, mature enzyme 100; activation, % at 7 µM; 3,200 tested, 68% active; AID 686949;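 active = activation, as change over the incubation, above the mean of all tested compounds plus 3 SD, cut at about 13% in these data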
EDANS-DABCYL int: counter-screen for kallikrein-7 activators: EDANS-DABCYL optical interference. 3,200 tested, 80% active. activation, % at 7 µM. shares compounds with proKLK7 act. AID 686952. EDANS-DABCYL substrate fluorescence interference, no enzyme, 4 h; solvent 0%, active enzyme control 100%;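 active = activation above the all-compound mean plus 3 SD, ignoring values outside control-based bounds, cut at about 4.8% in these data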;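 also: value is the 4 h activation minus the activation read at time zero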
EDANS interf: counter-screen for kallikrein-7 activators: EDANS-DABCYL interference, dose response; shares compounds with proKLK7 act; EDANS-DABCYL peptide fluorescence interference, no enzyme; EC50, µM; 250 tested, 20% active;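 active = compounds that raise the fluorescence signal in this interference counterscreen, with EC50 at or below 10 µM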;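 also: intact quenched peptide substrate alone read at 355 nm excitation and 520 nm emission; signal is fluorescence gain from T0 to T4 after four hours at room temperature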
Numbers without * were called inactive; i = inactive; x = no result given. Rows were chosen to be rich in hits. Some 4.6% of all compounds tested hit in one or more screens of this group.

SMILES	FAS TE block	GRIN3A LBD mod	ADAM10 inh	proKLK7 act	ADAM17 inh	proKLK7 act conf	EDANS-DABCYL int	others
Cc1ccc(N2C(=O)N3[C@H](c4ccc(F)cc4)[C@@H]4C(=O)N(C5CCCCC5)C(=O)[C@@H]4[C@]3(C)C2=O)cc1	18	-6	x	x	x	x	x
CC(=O)Nc1ccc(C(=O)Nc2ccc(S(=O)(=O)N3CCCC3)cc2)cc1	-5	8	4	0	-2	x	x
COCc1cc(N2CCNC[C@H]2C)ccc1N1CCS(=O)(=O)CC1	x	x	-5	0	-3	x	x
CCOC(=O)CSc1nc(N)c(C#N)c(-c2ccc(OC)cc2)c1C#N	-2	-12	-41	-3	-14	x	x
O=C(OCC(=O)N1CCCC1=O)c1cc(Cl)ccc1O	-4	0	-42	32*	-16	32*	32*
O=S1(=O)c2ccc(N3CCC[C@H]3CO)cc2O[C@H]2CCN1C2	x	x	-6	0	-7	x	x
C=CCN1C(=O)[C@H](CC(=O)NCCCC)[C@@]2(C(=O)OCC)CCCC=C12	x	x	-3	0	0	x	x
Clc1nc2c(ccc3ccccc32)[nH]1	-3	-4	-10	-1	-5	x	x
CCOC(=O)C1=C(CSc2nc(-c3ccncc3)ccc2C#N)OC(N)=C(C#N)C1c1cccnc1 (stereo unspecified)	11	1	-134	51*	-39	66*	72*
C=C1[C@@H]2CC[C@H]3[C@]4(C)[C@@H](O)CC[C@@](C)(C(=O)OC)[C@H]4C[C@H](O)[C@]3(C2)[C@H]1O	x	x	-5	1	-3	x	x
CCCCc1cc(=O)oc2cc(C)cc(OC(C)C(=O)O)c12 (stereo unspecified)	-5	-1	i	20*	-245	31*	33*
COCCNc1oc(/C=C/c2ccccc2)nc1C#N	-2	9	i	106*	i	71*	76*
Cc1nnc(N/N=C/c2ccccc2O)n1N	-3	-2	-3	0	0	x	x
C=CCn1c(SCC(=O)NNC(=O)Nc2ccc(C)cc2)nnc1-c1ccccc1	1	0	15	0	2	x	x
COc1ccc(-c2c(Cc3ccccc3)nc(NC(=O)c3ccccc3F)n2C)cc1	x	x	-1	0	2	x	x
COc1ccc(-c2csc3nc(-c4ccc(C)cc4)oc(=O)c23)cc1OC	7	-2	1	-1	1	x	x
CC[C@]12c3[nH]c4cc(-c5ccco5)ccc4c3CCN1C(=O)[C@@H](CC(=O)NCCCN(C)C)C[C@@H]2C(=O)N1CCN(C(=O)c2ccco2)CC1	-6	0	-107	84*	-29	47*	63*
COc1ccc(O)c(C(=O)CC(=O)c2ccncc2)c1	-5	2	-482	14*	-137	282*	290*
COc1cc2cc(Oc3ccc4ccc(=O)oc4c3)c(=O)oc2cc1O	-4	0	-171	37*	-36	36*	40*
COc1ccc2c(c1)[C@H]1[C@H](CO2)[C@H](c2ccccc2)[C@]2(C)C(=O)Nc3ccccc3C(=O)N12	44	-4	15	-1	6	x	x
CCn1c(/C=C/c2cc[n+](C)cc2)nc2ccccc21	-2	2	-332	57*	-127	59*	62*
Cc1sc2nc(-c3ccco3)oc(=O)c2c1C	29	0	10	-1	0	x	x
CCCCC1(C)Nc2ccccc2-c2nc3ccccc3n21 (stereo unspecified)	4	-11	i	63*	i	-11	-12
CCCC(=O)Nc1ccccc1-c1nnn(CC(=O)Nc2ccc(OC)cc2)n1	5	-3	7	-1	-2	x	x
CCOC(=O)CNc1c(-c2ccc(F)cc2)nc2cnccn12	-7	1	i	65*	i	63*	65*
SMILES	FAS TE block	GRIN3A LBD mod	ADAM10 inh	proKLK7 act	ADAM17 inh	proKLK7 act conf	EDANS-DABCYL int	others
COC(=O)[C@]12C[C@H](CC(=O)NCc3cccs3)C(=O)N(CCc3ccc(OC)c(OC)c3)C1=C[C@H](COCc1ccccc1)O[C@@H]2C	x	x	7	1	2	x	x
c1csc(CNc2nc(Oc3ccncc3)c3sccc3n2)c1	-6	x	i	17*	-296	5	12*
COc1ccc(OC)c(/C=C/C(=O)Oc2ccc(C(C)=O)cc2)c1	3	-1	-370	15*	-137	25*	32*
CNc1ccc(-c2cccc(CO)c2)cn1	-3	x	i	20*	i	24*	16*	EDANS interf=>70
Cc1c(CC(=O)N2CCN(C(=O)C3COc4ccccc4O3)CC2)c(=O)oc2cc(O)cc(O)c12 (stereo unspecified)	-8	4	i	61*	i	68*	67*
CNC(=S)NNC(=O)c1cccn(Cc2cccc(C(F)(F)F)c2)c1=O	-1	0	-115	28*	-54	89*	84*
Cc1cc(C)n2cc(CSc3ncn[nH]3)nc2n1	-7	-1	i	28*	-167	8	6.8*
COc1cc(C2C(C#N)=C(N)OC3=C2C(=O)CC(C)(C)C3)c([N+](=O)[O-])cc1OC (stereo unspecified)	-11	0	-104	20*	-28	21*	18*
CNC(=S)NNC(=O)c1cccc(N(C)C)c1	-10	1	-36	14*	-10	13*	12*
Cc1ccc(-n2nc3ccc(NC(=O)C(C)C)cc3n2)cc1	-8	-5	-268	0	-81	x	x
CCNC(=S)NNC(=O)c1cccn(Cc2ccc(Cl)cc2)c1=O	-14	-3	-322	22*	-47	33*	39*
CNc1cncc(-c2cccc(OC)c2F)n1	-8	x	i	37*	i	35*	53*
N#CCC[C@@H]1CC[C@]2(CCCN(C(=O)c3cccnc3)C2)O1	x	x	3	0	3	x	x
Cc1cc(C)c2c(N)c(C(=O)Nc3ccccc3Br)sc2n1	4	0	-203	179*	-89	124*	56*
CCOc1ccccc1N=c1oc2cc(O)ccc2cc1C(=O)NCC1CCCO1 (stereo unspecified)	-5	-10	i	88*	i	12	14*
COc1ccccc1CNC(=O)C[C@H]1CC[C@H]2[C@@H](COc3ccc(NC(=O)Nc4ccccc4)cc3C(=O)N2C)O1	x	x	2	0	0	x	x
Cn1c(C(=O)N2CCc3ccccc3C2)cc2c(=O)n3ccccc3nc21	-1	0	i	16*	i	-33	-26
